Compound activity deposited in PubChem BioAssay by several laboratories.
CYP2C9 act: human CYP2C9 activators, primary screen, biochemical, luminescence | Cytochrome P450 2C9 (Homo sapiens), P11712 | activation factor at 5 µM | 1.4% of 96,000 active | recombinant CYP2C9, luciferin-H conversion; active compounds read high; factor 1 = untreated enzyme, 0 = blocked;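 active = activation factor of 2 or more for CYP2C9 at a 5 µM dose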;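 also: 0 = sulfaphenazole-blocked wells and 1 = vehicle-only wells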
CYP2C19 inhib: blockers of cytochrome P450 2C19 activity – biochemical, luminescence, ADME assay, primary screen. CYP2C19 Supersomes, luciferin-H EGE luminescence, 30 min. inhibition, % at 5 µM. 21% of 96,000 active;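 active = CYP2C19 inhibition above a set limit at 5 µM in the primary screen, cut at about 50% in these data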;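 also: plate controls were negative control wells for no effect and 2.5 mM tranylcypromine positive control for full effect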
CYP2C19 activ: human CYP2C19 activators, primary screen, biochemical, luminescence; Cytochrome P450 2C19 (Homo sapiens), P33261; recombinant CYP2C19, luciferin-H EGE luminescence; active compounds read high; 0 = fully inhibited enzyme, 1 = untreated enzyme; activation factor at 5 µM; 96,000 tested, under 10 active;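 active = activation factor of at least 2 at 5 µM in the primary screen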;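 also: 0 = wells with 2.5 mM tranylcypromine and 1 = vehicle-only wells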
Measles CPE: compounds protecting cells from measles virus cytopathic effect, primary screen, measles RdRp inhibitor project, single point, MLSMR library, absorbance | 1.5% of 140,000 active | AID 841, 2007 | protection (pct of control), % at 4 µM | Measles virus-infected cells, CPE protection; in the data active = protection mostly above about 24%, no sharp cut-off; inactive = mostly below about 26%
CYP2C9 inhib: blockers of cytochrome P450 2C9 activity – biochemical, luminescence, ADME assay, primary screen. inhibition, % at 5 µM. CYP2C9 Supersomes, luciferin-H conversion. 20% of 96,000 active. P11712;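 active = blocking of liver enzyme CYP2C9 beyond about 50% at 5 µM, limit read from the data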
Numbers without * were called inactive; nt = not tested or not shown. The list is not random: actives were taken first. Their share in the collection is about 22%.

SMILES	CYP2C9 act	CYP2C19 inhib	CYP2C19 activ	Measles CPE	CYP2C9 inhib
COc1cc(COc2ccc3c(C)c(Cc4ccccc4)c(=O)oc3c2C)cc(OC)c1OC	0.3	58*	0.4	28*	66*
COC(=O)c1ccc(C(=O)OC)c(NC(=O)CN(C)Cc2ccccc2)c1	nt	nt	nt	8	nt
CC(C)CN(C(=O)c1ccc(=O)n(C)n1)c1nc2ccccc2s1	0.2	90*	0.1	3	84*
CC(=O)Nc1ccccc1-c1nc2ccc(C(=O)N3CCN(c4cc(C)ccc4C)CC3)cc2[nH]c1=O	0	70*	0.3	3	99*
N#Cc1nc(-c2cccs2)oc1NCc1ccccc1Cl	0.4	20	0.8	3	57*
Cc1cc(/C=C2\SC(N)=NC2=O)c(C)n1-c1ccccc1	1.4	-14	1.1	25	-41
CCOc1ccc(NC(=O)Cn2nnc(-c3ccccc3F)n2)cc1	1	-4	1	14	3
CC(C)(C)S(=O)(=O)c1ccccc1C(=O)O	1	-4	1	2	-3
COc1ccc(/C=C(/NC(=O)c2ccccc2)c2nc3ccc(Cl)cc3[nH]2)cc1OC	nt	nt	nt	6	nt
CCCOc1ccc(-c2nnc(-c3ccncc3)o2)cc1	0.1	99*	0	3	89*
CCN(c1cccc(C(F)(F)F)c1)S(=O)(=O)c1ccc2c(c1)CCN2C(C)=O	0.7	61*	0.4	6	28
COc1cccc(C2=CC(c3cc(OC)ccc3OC)n3nnnc3N2)c1 (configuration not stated)	0.3	35	0.6	12	68*
CCc1ccc2[nH]c(=O)c(CN(Cc3ccc(OC)cc3)Cc3nnnn3CCOC)cc2c1	0.4	55*	0.5	2	57*
Cc1ccccc1-n1c(SCc2c(C)noc2C)nnc1-c1cccnc1	0.6	11	0.9	21	42
O=C(CSc1ncnc2ccccc12)Nc1ccc2c(c1)OCO2	0.6	62*	0.4	35	40
Cc1ccc(OCC(=O)N2CCOCC2)cc1C	nt	nt	nt	4	nt
N/C(COc1ccc(C(=O)O)cc1)=N\O	1.1	-18	1.2	12	-15
CC1=NN(C(=O)c2c(Br)c(C)nn2C)C(O)(C(F)(F)F)C1 (configuration not stated)	nt	nt	nt	10	nt
N/C(=N\OS(=O)(=O)c1ccc(Br)cc1)c1ccncc1	0.4	38	0.6	30	58*
CCC(=O)N1CC(C)C(=O)Nc2ccccc21 (configuration not stated)	0.9	3	1	6	10
Cc1ccnc(NC(=O)C2(c3cccs3)CCOCC2)c1	nt	nt	nt	3	nt
COc1ccc(C2C(C(=O)OC3CCCCC3)=C(C)Nc3nnnn32)c(OC)c1OC (configuration not stated)	nt	nt	nt	2	nt
